In PubChem BioAssay (EPA / NIEHS):
Activity calls are given as the source filed them. The calls were made as follows: active = hit-call score of the fitted dose curve at least 0.9, where 1 is the maximum; inactive = score below 0.9.

Assays:
[1] = read-out: Interleukin-1 alpha (IL1a), IL1A (gene 3552); assay: BSK_KF3CT_IL1a: BioMAP Diversity Plus: KF3CT Assay for Interleukin-1 alpha (IL1a) Biomarker Activity (AID 2283070); conditions: primary human keratinocytes with fibroblasts; actives raise or lower the signal
Method in brief: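 Chemicals were dosed onto co-cultured human keratinocytes and foreskin fibroblasts, IL-1a was quantified by ELISA at 24 h, and activity was fitted in both directions relative to DMSO controls.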

[2] = read-out: TIMP metallopeptidase inhibitor 2 (TIMP2), TIMP2 (gene 7077); assay: BSK_KF3CT_TIMP2: BioMAP Diversity Plus: KF3CT Assay for TIMP metallopeptidase inhibitor 2 (TIMP2) Biomarker Activity (AID 2283071); conditions: primary human keratinocytes with fibroblasts; actives raise or lower the signal
Method in brief: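 Cells: human keratinocytes co-cultured with foreskin fibroblasts. Treat with chemical, 24 h. Measure TIMP-2 by ELISA; fit curves bidirectionally vs DMSO baseline.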

[3] = read-out: C-C motif chemokine 2 (Homo sapiens) (UniProt P13500); assay: BSK_KF3CT_MCP1: BioMAP Diversity Plus: KF3CT Assay for Monocyte Chemoattractant Protein 1 (MCP1/CCL2) Biomarker Activity (AID 2283073); conditions: primary human keratinocytes with fibroblasts; actives raise or lower the signal
Method in brief: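 ELISA read-out of MCP-1, 24 h post-dose, in primary human skin keratinocytes co-cultured with fibroblasts. Parallel SRB staining monitors cytotoxicity; changes fitted both directions relative to DMSO.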

[4] = read-out: Matrix Metallopeptidase 9 (MMP9), MMP9 (gene 4318); assay: BSK_KF3CT_MMP9: BioMAP Diversity Plus: KF3CT Assay for Matrix Metallopeptidase 9 (MMP9) Biomarker Activity (AID 2283074); conditions: primary human keratinocytes with fibroblasts; actives raise or lower the signal
Method in brief: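 Human keratinocyte/foreskin fibroblast co-culture; compound added; 24 h; MMP-9 by ELISA; bidirectional fit vs DMSO baseline.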

[5] = read-out: urokinase plasminogen activator (uPA), PLAU (gene 5328); assay: BSK_KF3CT_uPA: BioMAP Diversity Plus: KF3CT Assay for urokinase plasminogen activator (uPA) Biomarker Activity (AID 2283075); conditions: primary human keratinocytes with fibroblasts; actives raise or lower the signal
Method in brief: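 ELISA readout of uPA, analyzed for signal gain or loss relative to DMSO, from a human primary keratinocyte–foreskin fibroblast co-culture measured 24 h after chemical treatment.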

[6] = read-out: CD40, CD40 (gene 958); assay: BSK_LPS_CD40: BioMAP Diversity Plus: LPS Assay for CD40 Biomarker Activity (AID 2283076); conditions: primary human HUVEC with PBMC; actives raise or lower the signal
Method in brief: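 In the LPS system of human endothelial cells with peripheral blood mononuclear cells, CD40 levels were read by ELISA 24 h post-treatment. Signal changes in either direction were fitted against the DMSO baseline, with parallel SRB protein staining.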

[7] = read-out: E-selectin (Homo sapiens) (UniProt P16581); assay: BSK_LPS_Eselectin: BioMAP Diversity Plus: LPS Assay for Eselectin Biomarker Activity (AID 2283077); conditions: primary human HUVEC with PBMC; actives raise or lower the signal
Method in brief: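 E-selectin ELISA on LPS-stimulated endothelial cell/PBMC co-cultures, read 24 h post-treatment; gains and losses fitted against DMSO. Parallel SRB staining (0.1% SRB after 10% TCA fixation, 560 nm) flags overt cytotoxicity.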

[8] = read-out: Interleukin-8 (IL8), CXCL8 (gene 3576); assay: BSK_LPS_IL8: BioMAP Diversity Plus: LPS Assay for Interleukin-8 (IL8) Biomarker Activity (AID 2283078); conditions: primary human HUVEC with PBMC; actives raise or lower the signal
Method in brief: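 ELISA read-out of IL-8 after 24 h chemical treatment of LPS-activated endothelial/PBMC human primary co-cultures. Changes either up or down relative to DMSO; overt cytotoxicity checked by sulforhodamine B staining in parallel wells.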

[9] = BSK_LPS_SRB: Viability Assessment in the BioMAP Diversity Plus: LPS Assay (AID 2283079); conditions: primary human HUVEC with PBMC;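 also: total protein by sulforhodamine B absorbance as a cytotoxicity measure; measured one day after compound addition; fitted in both directions against DMSO so loss or gain of signal counts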
Method in brief: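 SRB viability endpoint: cells fixed with 10% TCA, stained with 0.1% SRB, read at 560 nm, 24 h post-dose. HUVEC/PBMC co-culture; signal change in either direction scored relative to DMSO.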

[10] = read-out: Interleukin-1 alpha (IL1a), IL1A (gene 3552); assay: BSK_LPS_IL1a: BioMAP Diversity Plus: LPS Assay for Interleukin-1 alpha (IL1a) Biomarker Activity (AID 2283080); conditions: primary human HUVEC with PBMC; actives raise or lower the signal
Method in brief: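 Readout is IL-1a level by ELISA, 24 h post-dose, fitted as gain or loss relative to DMSO. System: LPS-activated human primary co-culture of vascular endothelium and peripheral blood mononuclear cells, with parallel SRB total-protein cytotoxicity.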

[11] = read-out: Monocyte Chemoattractant Protein-1 (MCP1), CCL2 (gene 6347); assay: BSK_LPS_MCP1: BioMAP Diversity Plus: LPS Assay for Monocyte Chemoattractant Protein-1 (MCP1) Biomarker Activity (AID 2283081); conditions: primary human HUVEC with PBMC; actives raise or lower the signal;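 as to AC50: secreted MCP-1 protein quantified by ELISA in culture supernatant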
Method in brief: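 Secreted MCP-1 read by ELISA at 24 h post-dosing in an LPS-activated co-culture of endothelial cells with peripheral blood mononuclear cells. Fits run in both directions, DMSO as baseline; parallel SRB staining tracks overt cytotoxicity.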

[12] = BSK_LPS_PGE2: BioMAP Diversity Plus: LPS Assay for Prostaglandin E2 (PGE2) Biomarker Activity (AID 2283082); conditions: primary human HUVEC with PBMC; actives raise or lower the signal;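 as to AC50: secreted prostaglandin E2 measured by ELISA in LPS-stimulated co-culture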
Method in brief: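 LPS-activated HUVEC/PBMC co-culture; cmpd dosed, 24 h; PGE2 by ELISA; bidirectional fit vs DMSO; SRB (0.1%, TCA-fixed, 560 nm) in parallel plates for overt cytotox.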

[13] = read-out: Macrophage colony-stimulating factor (MCSF), CSF1 (gene 1435); assay: BSK_LPS_MCSF: BioMAP Diversity Plus: LPS Assay for Macrophage colony-stimulating factor (MCSF) Biomarker Activity (AID 2283083); conditions: primary human HUVEC with PBMC; actives raise or lower the signal
Method in brief: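 Bidirectional fitting against DMSO was applied to M-CSF levels read by ELISA at 24 h post-dose. The system pairs human umbilical vein endothelium with peripheral blood mononuclear cells; parallel SRB staining tracked cytotoxicity.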

[14] = read-out: Tissue Factor, F3 (gene 2152); assay: BSK_LPS_TissueFactor: BioMAP Diversity Plus: LPS Assay for Tissue Factor Biomarker Activity (AID 2283084); conditions: primary human HUVEC with PBMC; actives raise or lower the signal
Method in brief: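 Compound was added to an endothelial cell/PBMC co-culture, and after 24 h tissue factor (CD142) was read by ELISA. Gain or loss of signal was fitted against a DMSO baseline, and parallel SRB staining (560 nm) tracked overt cytotoxicity.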

[15] = read-out: Tumor necrosis factor (Homo sapiens) (UniProt P01375); assay: BSK_LPS_TNFa: BioMAP Diversity Plus: LPS Assay for Tumour Necrosis Factor alpha (TNFa) Biomarker Activity (AID 2283085); conditions: primary human HUVEC with PBMC; actives raise or lower the signal;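 as to AC50: TNFa protein level quantified by ELISA in the co-culture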
Method in brief: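 Read-out is ELISA of TNFa in primary human endothelial cell–PBMC co-cultures at 24 h after compound. Activity in either direction was fitted against DMSO.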

[16] = read-out: Vascular cell adhesion molecule 1 (VCAM1), VCAM1 (gene 7412); assay: BSK_LPS_VCAM1: BioMAP Diversity Plus: LPS Assay for Vascular cell adhesion molecule 1 (VCAM1) Biomarker Activity (AID 2283086); conditions: primary human HUVEC with PBMC; actives raise or lower the signal
Method in brief: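 HUVEC + PBMC co-culture, LPS system; compound 24 h; VCAM-1 by ELISA; bidirectional fit vs DMSO control; parallel SRB (0.1%, TCA-fixed, 560 nm) for cytotoxicity.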

[17] = read-out: CD38, CD38 (gene 952); assay: BSK_SAg_CD38: BioMAP Diversity Plus: SAg Assay for CD38 Biomarker Activity (AID 2283087); conditions: primary human HUVEC with PBMC; actives raise or lower the signal
Method in brief: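 Human HUVEC plus PBMC co-culture stimulated with superantigen; CD38 measured by ELISA 24 h after chemical dosing. Fluorescence read-out, bidirectional fit against DMSO; cytotoxicity tracked in parallel by SRB and Alamar Blue.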

[18] = read-out: CD40, CD40 (gene 958); assay: BSK_SAg_CD40: BioMAP Diversity Plus: SAg Assay for CD40 Biomarker Activity (AID 2283088); conditions: primary human HUVEC with PBMC; actives raise or lower the signal
Method in brief: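 CD40 is measured by fluorescence ELISA in an endothelial/PBMC primary human co-culture at 24 h post-dose. Fitting is bidirectional, DMSO baseline. Parallel SRB staining (560 nm) flags cytotoxicity.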

[19] = read-out: CD69, CD69 (gene 969); assay: BSK_SAg_CD69: BioMAP Diversity Plus: SAg Assay for CD69 Biomarker Activity (AID 2283089); conditions: primary human HUVEC with PBMC; actives raise or lower the signal
Method in brief: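 Values derive from bidirectional fitting relative to DMSO vehicle. Cells: umbilical vein endothelium plus peripheral blood mononuclear cells, treated 24 h before fluorescent ELISA for CD69.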

Measured: AC50

Chain of Tumor necrosis factor (Homo sapiens) (P01375 whole entry, looked up): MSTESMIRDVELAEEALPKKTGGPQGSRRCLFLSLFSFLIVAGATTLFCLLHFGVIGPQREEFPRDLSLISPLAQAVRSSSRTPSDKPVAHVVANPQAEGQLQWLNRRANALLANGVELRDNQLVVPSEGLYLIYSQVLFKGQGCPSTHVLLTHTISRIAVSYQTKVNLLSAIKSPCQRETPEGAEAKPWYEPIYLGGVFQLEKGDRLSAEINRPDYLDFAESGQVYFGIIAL
Chain of E-selectin (Homo sapiens) (P16581 whole entry, looked up): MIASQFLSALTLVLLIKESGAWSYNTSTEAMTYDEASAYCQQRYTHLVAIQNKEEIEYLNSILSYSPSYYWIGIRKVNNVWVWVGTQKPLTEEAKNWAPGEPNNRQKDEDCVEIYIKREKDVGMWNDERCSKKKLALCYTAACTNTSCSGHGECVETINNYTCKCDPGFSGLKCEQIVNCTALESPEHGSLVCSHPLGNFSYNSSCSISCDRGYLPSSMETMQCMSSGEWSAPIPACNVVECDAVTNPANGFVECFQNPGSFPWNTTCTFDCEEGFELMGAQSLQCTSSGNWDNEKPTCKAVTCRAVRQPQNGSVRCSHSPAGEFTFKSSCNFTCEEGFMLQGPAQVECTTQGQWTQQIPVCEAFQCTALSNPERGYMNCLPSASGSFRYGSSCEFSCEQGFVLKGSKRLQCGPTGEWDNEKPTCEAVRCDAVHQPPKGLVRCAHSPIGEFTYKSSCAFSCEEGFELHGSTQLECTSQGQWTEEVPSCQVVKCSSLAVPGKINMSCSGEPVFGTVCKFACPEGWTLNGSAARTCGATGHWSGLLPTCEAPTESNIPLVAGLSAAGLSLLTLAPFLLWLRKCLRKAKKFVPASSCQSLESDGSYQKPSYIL

Oc1ccccc1-c1ccccc1
active: [12] 4.65 µM | [15] 14.8 µM
inactive: all other assays above

CON(C)C(=O)Nc1ccc(Cl)c(Cl)c1
active: [12] 6.39 µM | [13] 7.53 µM
inactive: all other assays above

CNC(=S)S
active: [6] 15.7 µM | [7] 14.7 µM | [8] 20.8 µM | [9] 26.1 µM | [11] 20 µM | [12] 8.25 µM | [13] 9.92 µM | [15] 7.49 µM | [16] 12.4 µM | [17] 13.7 µM
inactive: [1] | [2] | [3] | [4] | [5] | [14] | [18] | [19]

CC(C)C1(C)N=C(c2nc3ccccc3cc2C(=O)O)NC1=O (centres undefined)
active: [13] 2.62 µM | [18] 1.33 µM
inactive: all other assays above

COC(=O)C=C(C)OP(=O)(OC)OC
active: [12] 0.37 µM
inactive: all other assays above
